Compound activity: PubChem, several laboratories
CYP2C19 act – increases human CYP2C19 enzyme activity; P33261; recombinant CYP2C19, luciferin-H EGE luminescence; stronger effect = higher value; 0 = fully inhibited enzyme, 1 = untreated enzyme; activation factor at 5 µM; 96,000 tested, under 10 active;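 active means activation factor of at least 2 at 5 µM in the primary screen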;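 further: 0 = wells with 2.5 mM tranylcypromine and 1 = vehicle-only wells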
CYP2C9 inhib – human CYP2C9 inhibition; 96,000 compounds, 20% hits; inhibition, % at 5 µM; CYP2C9 Supersomes, luciferin-H conversion, luminescence; P11712;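 active means blocking of liver enzyme CYP2C9 beyond about 50% at 5 µM, limit read from the data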
Target sequence (P11712 whole entry, looked up): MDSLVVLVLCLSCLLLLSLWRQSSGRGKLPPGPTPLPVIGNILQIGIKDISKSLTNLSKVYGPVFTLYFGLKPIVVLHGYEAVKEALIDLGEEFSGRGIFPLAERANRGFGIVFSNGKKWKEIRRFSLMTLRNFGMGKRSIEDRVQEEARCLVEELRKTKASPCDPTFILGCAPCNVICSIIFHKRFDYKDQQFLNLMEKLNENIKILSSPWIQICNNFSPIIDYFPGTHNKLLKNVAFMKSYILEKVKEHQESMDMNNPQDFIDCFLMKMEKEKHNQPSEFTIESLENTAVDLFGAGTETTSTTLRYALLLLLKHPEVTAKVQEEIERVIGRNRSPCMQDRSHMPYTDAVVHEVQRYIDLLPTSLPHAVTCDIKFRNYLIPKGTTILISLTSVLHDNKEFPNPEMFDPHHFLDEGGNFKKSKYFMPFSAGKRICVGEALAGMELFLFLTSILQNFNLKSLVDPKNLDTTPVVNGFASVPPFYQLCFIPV
CYP2C9 activ – increases human cytochrome P450 2C9 activity; AID 1024; 96,000 compounds, 1.4% hits; activation factor at 5 µM; recombinant CYP2C9, luciferin-H conversion, luminescence; stronger effect = higher value; factor 1 = untreated enzyme, 0 = blocked; P11712;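 active means activation factor of 2 or more for CYP2C9 at a 5 µM dose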;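 further: 0 = sulfaphenazole-blocked wells and 1 = vehicle-only wells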
CYP2C19 inhib – blocks human cytochrome P450 2C19; inhibition, % at 5 µM; 96,000 compounds, 21% hits; CYP2C19 Supersomes, luciferin-H EGE luminescence, 30 min; P33261; AID 778;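 active means CYP2C19 inhibition above a set limit at 5 µM in the primary screen, cut at about 50% in these data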;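 further: plate controls were negative control wells for no effect and 2.5 mM tranylcypromine positive control for full effect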
PostGolgi ctrl – yeast control strain growth, post-Golgi counter-screen. efflux-deficient yeast background strain, growth absorbance A615, 16 h. inhibition, % at 10 µM. 98,000 compounds, 5% hits
PostGolgi yeast – growth inhibition of a yeast mutant, post-Golgi transport screen; inhibition, % at 10 µM; 98,000 compounds, 0.9% hits; post-Golgi transport phenotypic cell assay;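 further: yeast cells grown in 1536-well plates; yeast grown about 18 h at 30C before absorbance read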
An asterisk follows results filed as active. Only a sample is shown. Unless noted, no stated cut-off is given here; in the data, active means inhibition above about 30%; inactive means the rest.

For COc1cccc(C(=O)NCc2ccccc2OC)c1 the results were CYP2C19 act 0.6, CYP2C9 inhib -86, CYP2C9 activ 1.9, CYP2C19 inhib 37, PostGolgi ctrl -2 and PostGolgi yeast 5.
For CCOC(=O)c1c(NC(C)=O)sc2c1CCCNC2=O the results were CYP2C19 act 1, CYP2C9 inhib -13, CYP2C9 activ 1.1, CYP2C19 inhib -2, PostGolgi ctrl -4 and PostGolgi yeast -4.
`C=CCn1c(=O)c(C(=O)NCCc2ccccc2)c(O)c2ccccc21` gave CYP2C19 act 0.7, CYP2C9 inhib 34, CYP2C9 activ 0.7, CYP2C19 inhib 28, PostGolgi ctrl 10 and PostGolgi yeast -1.
`CC1CCC(NC(=O)C2CCN(c3cnccn3)CC2)CC1` (stereo not given) gave CYP2C19 act 0.5, CYP2C9 inhib -11, CYP2C9 activ 1.1, CYP2C19 inhib 53*, PostGolgi ctrl -4 and PostGolgi yeast 18.
Screening Cc1ccccc1-c1nc(CS(=O)(=O)CC(=O)NCc2ccc3c(c2)OCO3)c(C)o1 returned CYP2C19 act 1, CYP2C9 inhib 31, CYP2C9 activ 0.7, CYP2C19 inhib 4, PostGolgi ctrl 10 and PostGolgi yeast 0.
For COc1ccc(CN(C(C)=O)c2cccc(C)c2C)cc1 the results were CYP2C19 act 0, CYP2C9 inhib 68*, CYP2C9 activ 0.3, CYP2C19 inhib 99*, PostGolgi ctrl 7 and PostGolgi yeast -2.
Screening COc1ccc(OCC(=O)N2CCN(S(=O)(=O)c3ccc(Cl)cc3)CC2)cc1 returned CYP2C19 act 1, CYP2C9 inhib 9, CYP2C9 activ 0.9, CYP2C19 inhib -4, PostGolgi ctrl 1 and PostGolgi yeast 0.
`COc1nc(N2CCOCC2)nc(-n2cccc2)n1` gave CYP2C19 act 1, CYP2C9 inhib 11, CYP2C9 activ 0.9, CYP2C19 inhib -2, PostGolgi ctrl 8 and PostGolgi yeast -11.
Screening CCN(CC)CCCNC(=O)C1CCC(=O)N(c2ccc(OC)cc2)C1c1ccc(F)cc1 (stereo not given) returned CYP2C19 act 1.2, CYP2C9 inhib -20, CYP2C9 activ 1.2, CYP2C19 inhib -21, PostGolgi ctrl 2 and PostGolgi yeast 13.
For Cc1nn(Cc2ccccc2)c(C)c1NC(=O)c1cc2nc(-c3ccco3)cc(C(F)(F)F)n2n1 the results were CYP2C19 act 0.9, CYP2C9 inhib 0, CYP2C9 activ 1, CYP2C19 inhib 6, PostGolgi ctrl 29 and PostGolgi yeast 4.
`COc1ccc(OCC(=O)c2c(O)c3ccccc3oc2=O)cc1` gave CYP2C19 act 1.1, CYP2C9 inhib 78*, CYP2C9 activ 0.2, CYP2C19 inhib -11, PostGolgi ctrl 3 and PostGolgi yeast 5.
Screening O=C(O)c1cccc(S(=O)(=O)N2CCSCC2)c1 returned CYP2C19 act 1.2, CYP2C9 inhib -21, CYP2C9 activ 1.2, CYP2C19 inhib -18, PostGolgi ctrl 13 and PostGolgi yeast -1.
`Cc1ccc(C)c(OCCOCCN2CC(C)OC(C)C2)c1C` (stereo not given) gave CYP2C19 act 0.7, CYP2C9 inhib 0, CYP2C9 activ 1, CYP2C19 inhib 34, PostGolgi ctrl 13 and PostGolgi yeast 15.
Screening Cc1ccc(-n2nnnc2SCc2nnc(-c3ccccc3Br)o2)cc1 returned CYP2C19 act 1, CYP2C9 inhib -21, CYP2C9 activ 1.2, CYP2C19 inhib -2, PostGolgi ctrl 56* and PostGolgi yeast -5.
Screening CC1CCCCC1NC(=O)CSc1nnc(-c2ccccc2)n1N (stereo not given) returned CYP2C19 act 0.1, CYP2C9 inhib 56*, CYP2C9 activ 0.4, CYP2C19 inhib 88*, PostGolgi ctrl -8 and PostGolgi yeast 1.
Cc1nc2nc[nH]n2c(=O)c1NC(=O)CC12CC3CC(CC(C3)C1)C2 was read as CYP2C19 act 1, CYP2C9 inhib 4, CYP2C9 activ 1, CYP2C19 inhib -3, PostGolgi ctrl 11 and PostGolgi yeast 6.
`COc1ccccc1-c1cc(C(=O)NCc2ccco2)no1` gave CYP2C19 act 0.9, CYP2C9 inhib -89, CYP2C9 activ 1.9, CYP2C19 inhib 14, PostGolgi ctrl 14 and PostGolgi yeast 14.
For CC(=O)CN1Cc2ccccc2/C1=N\C(=O)Nc1ccccc1 the results were CYP2C19 act 0.4, CYP2C9 inhib 48, CYP2C9 activ 0.5, CYP2C19 inhib 58*, PostGolgi ctrl 1 and PostGolgi yeast -1.
